From PubChem BioAssay (NCI)
Compounds without any hit were thinned out: in the full panel of roughly 83,000, 20% have a hit.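 A percent growth of 40 corresponds to 60% growth inhibition; 0 means no net growth; -100 means all cells died. Active threshold: below 10.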 Values without a mark were called inactive. Active and inactive are the calls of the source.

Experiments:
Experiment in all cases: NCI-60 one-dose screen, 48 h (100 = growth as untreated, 0 = no growth, -100 = all killed)
NCI-H23 lung = details: 10 µM unless noted
NCI-H226 lung = details: 10 µM unless noted
DU-145 prostate = details: 10 µM unless noted
MDA-MB-231 breast = details: 10 µM unless noted
SF-268 CNS = details: 10 µM unless noted
M14 melanoma = details: 10 µM unless noted
HCT-15 colon = details: 10 µM
SNB-75 CNS = details: 10 µM unless noted
U251 CNS = details: 10 µM unless noted
PC-3 prostate = details: 10 µM unless noted
UACC-62 melanoma = details: 10 µM unless noted
OVCAR-8 ovarian = details: 10 µM unless noted
OVCAR-5 ovarian = details: 10 µM unless noted
SK-OV-3 ovarian = details: 10 µM unless noted
OVCAR-3 ovarian = details: 10 µM unless noted
NCI/ADR-RES ovarian = details: 10 µM unless noted
MDA-MB-435 melanoma = details: 10 µM unless noted
MCF7 breast = details: 10 µM unless noted
HCT-116 colon = details: 10 µM unless noted
KM12 colon = details: 10 µM unless noted

Compound	growth (NCI-H23 lung)	growth (NCI-H226 lung)	growth (DU-145 prostate)	growth (MDA-MB-231 breast)	growth (SF-268 CNS)	growth (M14 melanoma)	growth (HCT-15 colon)	growth (SNB-75 CNS)	growth (U251 CNS)	growth (PC-3 prostate)	growth (UACC-62 melanoma)	growth (OVCAR-8 ovarian)	growth (OVCAR-5 ovarian)	growth (SK-OV-3 ovarian)	growth (OVCAR-3 ovarian)	growth (NCI/ADR-RES ovarian)	growth (MDA-MB-435 melanoma)	growth (MCF7 breast)	growth (HCT-116 colon)	growth (KM12 colon)
CC(/C=N/N=C(N)N)=N\N=C(N)N	68.9%	95.8%	65.5%	80.2%	50.3%	80.3%	100%	63.7%	77.8%	101%	86.7%	58.4%	82.1%	84.9%	57.7%	24.9%	89.2%	76.8%	49%	40.9%
C[CH2][Pb]([CH2]C)([CH2]C)[O]C(=O)COC	-2.61% (active)	6.09% (active)	10.3%	8.7% (active)	-14.8% (active)	9.74% (active)	8.99% (active)	-4.45% (active)	-12.1% (active)	14.1%	19.3%	3.57% (active)	-4.48% (active)	-3.94% (active)	-3.39% (active)	4.13% (active)	-12.3% (active)	0.034% (active)	-29.7% (active)	5.08% (active)
CCCC(C)(C)c1ccc2c(c1)OC(C)(C)[C@@H]1CC=C(C)C[C@@H]21	96.1%	98.3%	108%	108%	93%	99.7%	107%	88.2%	96.2%	84.3%	98%	97.7%	107%	89.2%	102%	98.9%	105%	93.9%	87.6%	103%
CC(=O)[O][Hg][CH2]C1(C)COC(C)([CH2][Hg][O]C(C)=O)CO1 (stereo unspecified)	65.4%	86.7%	–	42.8%	88.2%	39%	-94% (active)	38%	-96.2% (active)	89.5%	95.8%	50.7%	114%	103%	-100% (active)	94.9%	-2.3% (active)	-81.1% (active)	-86.2% (active)	–
N#CC(C#N)=Cc1ccc2ccccc2c1	100%	106%	109%	106%	116%	104%	111%	103%	104%	95.7%	115%	105%	106%	104%	117%	108%	114%	103%	107%	–
Cc1cc(NC(=O)/C=C/c2ccc([N+](=O)[O-])cc2)ccc1S(=O)(=O)F	109%	105%	103%	99.6%	109%	112%	98.2%	106%	102%	98.9%	98.2%	98.6%	113%	99.9%	122%	106%	99.7%	91.8%	113%	97%
CC(=O)Nc1ccc(Cc2ccc(NC(C)=O)cc2)cc1	107%	107%	130%	105%	117%	99.9%	107%	93.4%	101%	71.4%	107%	95.6%	90.7%	–	119%	95.9%	106%	99.8%	94.9%	139%
N#[N+]c1nc2nc(N)[nH]c(=O)c2[nH]1	103%	98%	105%	107%	104%	100%	97.9%	92%	91.5%	96.8%	97.7%	100%	104%	94.2%	113%	101%	100%	90.7%	96.8%	108%
Cc1ccc(N)cc1[As]=[As]c1cc(N)ccc1C (stereo unspecified)	-56.4% (active)	-93.2% (active)	-40.6% (active)	-92.6% (active)	-83.6% (active)	-72.2% (active)	-68.5% (active)	-99.6% (active)	-98.7% (active)	-89.9% (active)	-90.4% (active)	-95.3% (active)	-90.6% (active)	75.3%	-92.6% (active)	53.8%	-89% (active)	-74.9% (active)	-79.4% (active)	65.7%
CC(C)(C)NCC(O)c1ccccc1Cl (stereo unspecified)	25%	45%	-27.8% (active)	12.8%	26.6%	-12.8% (active)	58.9%	-24.4% (active)	10.2%	18%	24%	9.87% (active)	11%	9.23% (active)	-25.7% (active)	85.6%	-52.5% (active)	–	7.48% (active)	3.52% (active)
CN(Cc1cccnc1)N=O	96.3%	92.3%	108%	103%	95.5%	97.4%	100%	85.1%	97.1%	95.9%	98.3%	98.6%	99.8%	99.4%	101%	100%	103%	95.9%	93.1%	102%
COc1ccc2c(c1)NC1=C(C(=O)OC1)C2c1cc(OC)c(OC)c(OC)c1 (stereo unspecified)	16.2%	49.6%	-24.7% (active)	6.08% (active)	22.6%	6.44% (active)	15.3%	45.7%	5.77% (active)	20.6%	44.7%	15.2%	36.1%	36.9%	-41.9% (active)	-34.5% (active)	-35.5% (active)	9.07% (active)	5.07% (active)	-4.06% (active)
CNC(=O)Oc1cccc(OC)c1	101%	102%	115%	93.3%	118%	107%	112%	–	110%	109%	100%	108%	113%	118%	121%	106%	95.5%	101%	103%	112%
Cc1cccc(N=C2c3cc([N+](=O)[O-])ccc3-c3c2cc([N+](=O)[O-])cc3[N+](=O)[O-])c1	56.5%	80.1%	88%	60.2%	58.7%	69.4%	34.2%	84.4%	40.3%	16.8%	77.5%	64.5%	99.4%	119%	50.4%	56.5%	45%	21.3%	-0.611% (active)	52.4%
O=C(CCF)c1ccc(O)cc1	94%	105%	105%	113%	–	106%	102%	96.9%	106%	98%	106%	99.2%	96.7%	103%	109%	105%	104%	101%	103%	106%
CCC[CH2][Sn]([CH2]CCC)([CH2]CCC)[O]C(=O)CC	-87.1% (active)	-58.9% (active)	-97.7% (active)	-79.4% (active)	-97.3% (active)	-91.4% (active)	-72.9% (active)	-99.6% (active)	-84.6% (active)	-92.7% (active)	-90% (active)	-70.4% (active)	-91.2% (active)	-99.5% (active)	-99.1% (active)	-87% (active)	-89.3% (active)	-82.1% (active)	-88.6% (active)	-93.2% (active)
NCCc1cc(O)c(O)cc1O	100%	99.1%	112%	94.4%	104%	99.6%	97.6%	95.9%	95.4%	82.3%	–	97.8%	–	99%	111%	101%	108%	105%	95.3%	96.8%
